The record followed here is PubChem BioAssay AID1455 (National Center for Advancing Translational Sciences (NCATS), 2008).

Records with an inconclusive call do not appear. The source made the active and inactive calls. The call rests on the fitted dose curve; in most records, active means well fitted inhibition curve with a large enough effect; inconclusive means small, poorly fitted or top-dose-only effect; inactive means no such curve, though single readings can be large or run the other way.

This assay concerns the target Ubiquitin carboxyl-terminal hydrolase 2 (Homo sapiens) (UniProt O75604). In words: Confirmation Concentration-response Assay for Inhibitors of Ubiquitin-specific Protease USP2a. The following applies: USP2 core, Ub-PLA2 coupled fluorescence, NBD C6-HPC. From the text:
NIH Molecular Libraries Screening Centers Network [MLSCN] NIH Chemical Genomics Center [NCGC] MLSCN Grant: XO1-MH079852-01 PI Name: Nicholson, Ben. Progenra Inc, Malvern, PA NCGC Assay Overview: Homeostasis of cellular proteins is maintained through a combination of synthesis and degradation. The pathway that accounts for the majority of protein degradation is the ubiquitin-proteasomal pathway. Ubiquitin (Ub) is highly conserved in all cells and the generation of a multi-Ub chain typically targets proteins for degradation by the proteasome. However, ubiquitination is highly reversible and dynamic. […] Thus, this coupled assay gives a fluorescent read-out, which is generated through the cleavage of the PLA2 reporter enzyme. […]
NCGC Assay Protocol Summary: The assay buffer, prepared fresh at the day of the assay, contains 20mM Tris-HCl pH 8.0, 2mM CaCl2, 2mM beta-Mercaptoethanol, 0.1% DMSO. […] Plates were read immediately (0 Hour) on an Envision (Perkin Elmer) plate reader using the following wavelengths Ex 460nm /Em 535nm. Then, the assay plates were incubated for 2.5 hours and read again on the Envision using the same settings Data were normalized to the to AC100 inhibition (NEM). Concentration-response curves were fitted to the normalized data and the concentration-response curves were then classified based on curve quality (r2), response magnitude and degree of measured activity. […]

Chain of Ubiquitin carboxyl-terminal hydrolase 2 (Homo sapiens) (O75604 whole entry, looked up): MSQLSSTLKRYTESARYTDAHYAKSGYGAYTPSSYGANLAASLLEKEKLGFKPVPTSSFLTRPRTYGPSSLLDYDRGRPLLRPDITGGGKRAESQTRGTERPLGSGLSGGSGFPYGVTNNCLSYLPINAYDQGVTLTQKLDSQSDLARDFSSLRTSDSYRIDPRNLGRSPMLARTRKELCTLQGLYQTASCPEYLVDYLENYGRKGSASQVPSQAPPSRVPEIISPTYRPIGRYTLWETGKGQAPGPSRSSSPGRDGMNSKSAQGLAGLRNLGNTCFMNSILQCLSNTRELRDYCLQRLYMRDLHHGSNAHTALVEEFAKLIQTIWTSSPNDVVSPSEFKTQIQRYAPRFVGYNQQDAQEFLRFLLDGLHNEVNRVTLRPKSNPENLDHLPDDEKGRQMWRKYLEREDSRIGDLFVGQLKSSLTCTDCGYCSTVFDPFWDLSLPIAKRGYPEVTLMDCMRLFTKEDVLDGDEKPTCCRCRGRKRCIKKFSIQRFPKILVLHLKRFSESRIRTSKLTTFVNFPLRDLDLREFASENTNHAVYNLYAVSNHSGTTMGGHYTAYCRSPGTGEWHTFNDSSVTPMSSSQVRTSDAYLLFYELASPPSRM

As to `Cc1ccc2scc(N3CCN(C)CC3)c(=O)c2c1`, the Potency was 12.6 µM (active).
